Our source for the cell killing (% activity) values is PubChem BioAssay AID1443 (Sanford-Burnham Center for Chemical Genomics, 2008).

Screen size: about 220,000 compounds; about 880 (0.4%) were called active.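 The calls were made as follows: active = cell killing above 50% in the first pass at 4 µM, then a duplicate retest at 5 µM averaging 50% or more; inactive = the rest.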 The entries come from a sample that favours actives as a whole.

The assay in a line: PPC-1 cell viability loss under TRAIL – PPC-1 cells, ATPLite luminescence, uHTS, TRAIL potentiator project, primary screen (AID 1443).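 Also: plate controls were cells with TRAIL plus DMSO for no effect and medium-only wells lacking cells for full effect.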 The following applies: PPC-1 cells + TRAIL, stronger effect = higher value; at 4 µM unless noted. Background: In ATP-based viability assays light output follows the ATP content of the culture.
In the case of `COC(=O)[C@H](CC(C)C)NC(=O)N1CCCCC1C` (stereo partly specified), the cell killing (% activity) was 8.6% (inactive).

On to `O=C(/C=C/c1ccccc1)Oc1coc(CSc2ncccn2)cc1=O`, for which the cell killing (% activity) was 5.1% (inactive).

In the case of `Cc1ccc2nsnc2c1S(=O)(=O)N1CCCC1C(=O)O` (stereo unspecified), the cell killing (% activity) is 13.9% (inactive).

For the compound `COCc1nnc(NC(=O)c2ccc3c(c2)OCO3)s1`, the cell killing (% activity) is 21.9% (inactive).

Turning to `CN1CCN(CC#CCC2(O)c3ccccc3-c3ccccc32)CC1`, the cell killing (% activity) is 1.7% (inactive).

In the case of `N#CCc1ccc(OC(=O)c2cccnc2)cc1`, the cell killing (% activity) is 0.5% (inactive).

Take `COc1cc(C2C(N3C(=O)c4ccccc4C3=O)C(=O)N2c2ccc(C)c(C)c2)cc(OC)c1OC` (stereo unspecified): the cell killing (% activity) is 0.4% (inactive).

On to `CC(C)C(C)(C#N)NC(=O)CSc1nc2scc(-c3ccccc3)c2c(=O)[nH]1` (stereo unspecified), for which the cell killing (% activity) was 22.3% (inactive).

Consider `CCOc1ccc(-c2ccc(SCC(=O)N3CCOCC3)nn2)cc1`, for which the cell killing (% activity) is 56.9% [at 5 µM] (active).

Turning to `COc1cccc(/C=N/Nc2cc(C)nc(-c3ccccc3O)n2)c1O`, the cell killing (% activity) is 21.2% (inactive).

Turning to `Fc1ccccc1Cn1cnc(NC(=S)NCCc2ccccc2)n1`, the cell killing (% activity) was 23.7% (inactive).

With `Cc1cccc(NC(=O)C2CC(=O)OC23CCCC3)c1` (stereo unspecified), the cell killing (% activity) is -2.2% (inactive).

For the compound `COc1cc(/C=N/NC(=O)c2ccccc2)ccc1OS(=O)(=O)c1ccccc1`, the cell killing (% activity) is 21.5% (inactive).

For the compound `CCCCCCCNc1nc(Cl)nc(NCCO)n1`, the cell killing (% activity) was 17.1% (inactive).

Turning to `COc1ccc(-c2noc(-c3cccc(OC)c3OC)n2)cc1OC`, the cell killing (% activity) is 18.8% (inactive).

For the compound `COc1ccc(-c2ccnc(SCC(=O)N3CCOCC3)n2)cc1`, the cell killing (% activity) was 20.6% (inactive).

As to `CC(NC(=O)CCC(=O)N1CCN(S(=O)(=O)c2ccc(Cl)cc2)CC1)c1ccccc1` (stereo unspecified), the cell killing (% activity) was 16.9% (inactive).

Turning to `COc1ccc(-c2nc(SCC(=O)N3CCOCC3)n[nH]2)cc1`, the cell killing (% activity) is 4.4% (inactive).

`CC[C@@H](C)[C@@H](C(=O)N1CCN(C(=O)OC(C)(C)C)CC1)n1cc(CCC(=O)O)nn1`: the cell killing (% activity) was 19% (inactive).

Regarding `c1ccc(-c2nc(NCc3ccco3)c3ccccc3n2)cc1`, the cell killing (% activity) is 6.1% (inactive).

For the compound `CC(C)CNC(=S)Nc1ccc(F)cc1`, the cell killing (% activity) was 31.5% (inactive).

Take `COc1cccc(CNC(=O)CCC2CCCN(C(=O)c3cc(C)[nH]n3)C2)c1` (stereo unspecified): the cell killing (% activity) was 12.1% (inactive).

`Cc1cc(C)c2c(NC(=O)C3CC3)nn(C)c2n1`: the cell killing (% activity) is 0.3% (inactive).

`CC(=O)NC1C(Oc2ccc(C)cc2)OC2COC(c3ccco3)OC2C1O` (stereo unspecified): the cell killing (% activity) is 2.4% (inactive).

Take `CC(=O)c1sc(NC(=O)c2cccc3ccccc23)nc1C`: the cell killing (% activity) was 32% (inactive).

As to `O=C1CSC(c2ccccc2)N1c1nc(-c2ccc(Cl)cc2Cl)cs1` (stereo unspecified), the cell killing (% activity) is 27.7% (inactive).

Consider `COc1ccc(CNC(=O)C(Cc2ccccc2)n2cccc2)cc1` (stereo unspecified), for which the cell killing (% activity) is -1.5% (inactive).

Consider `Cc1nc(-c2ccc(Cl)cc2)sc1C(=O)CBr`, for which the cell killing (% activity) is 11.1% (inactive).

On to `COc1cccc(NC(=O)CC(c2ccc(OC(C)C)cc2)c2ccccc2OC)c1` (stereo unspecified), for which the cell killing (% activity) was 22.6% (inactive).

With `Cc1cc(NC(=O)CN2CCCC(C)C2)n(-c2nc3ccccc3s2)n1` (stereo unspecified), the cell killing (% activity) is -3.9% (inactive).

For the compound `Cc1noc(C)c1S(=O)(=O)N(C)Cc1ccccc1`, the cell killing (% activity) was 17.3% (inactive).

With `CN1C(=O)/C(=C/C=C2\SCCN2C)OC1=S`, the cell killing (% activity) was 7.1% (inactive).

Turning to `Cc1[nH]n(-c2ccccc2)c(=O)c1/C=N/NC(=O)c1ccoc1C`, the cell killing (% activity) was 29.6% (inactive).

As for `CN(C)/C=C(/C(=O)c1ccc(Cl)c(Cl)c1)c1nnnn1-c1ccccc1`, the cell killing (% activity) is 10.3% (inactive).

In the case of `O=C(NCCCN1CCN(c2ccc(F)cc2)CC1)Nc1ccc([N+](=O)[O-])cc1`, the cell killing (% activity) is -6.5% (inactive).

Turning to `CC1CC(=S)Nc2ccccc2N1Cc1ccccc1` (stereo unspecified), the cell killing (% activity) was 16% (inactive).

Take `S=c1[nH]nc(/C=C/c2ccccc2)o1`: the cell killing (% activity) is -2.3% (inactive).

Take `O=C(Cn1c(=S)nc2ccccn21)N1CCc2ccccc2C1`: the cell killing (% activity) was -12% (inactive).

Consider `Cc1nc2cc(NC(=O)Nc3cccc(F)c3)ccc2n1C`, for which the cell killing (% activity) was 54.1% [at 5 µM] (active).

For the compound `Cc1ccccc1NC(=S)N(CCCN1CCOCC1)Cc1cccs1`, the cell killing (% activity) is 8.5% (inactive).

As to `CC(=O)c1sc(NC(=O)c2ccc(C)cc2)nc1C`, the cell killing (% activity) is 56.3% [at 5 µM] (active).

Turning to `COc1ccc(-c2csc(Nc3ccccn3)n2)cc1`, the cell killing (% activity) was 26.9% (inactive).

Turning to `CC1(C)COC(c2cccn2Cc2ccccc2Cl)=N1`, the cell killing (% activity) was 3.7% (inactive).

As for `O=C(Nc1n[nH]c(C(F)(F)F)n1)c1cccs1`, the cell killing (% activity) is 2.7% (inactive).

With `C=CCn1c(C)cc(C2=NNC(=NCC)SC2)c1C`, the cell killing (% activity) was 88.8% [at 5 µM] (active).

On to `Cc1cc(C2=NNC(=Nc3ccc(S(=O)(=O)N4CCOCC4)cc3)SC2)c(C)n1CC1CCCO1` (stereo unspecified), for which the cell killing (% activity) was 8.5% (inactive).

Take `O=C(O)/C=C/c1cn(-c2ccccc2)nc1-c1cccs1`: the cell killing (% activity) is 15.1% (inactive).

As to `O=c1oc2ccccc2cc1-c1cn(-c2ccccc2)c(=S)[nH]1`, the cell killing (% activity) was 57.2% (active).

On to `COc1ccc(NC(=O)C2CCC(CNc3c(N4CCCCC4)c(=O)c3=O)CC2)c(OC)c1` (stereo unspecified), for which the cell killing (% activity) was -39.4% (inactive).

On to `Cc1cccc(C2c3[nH]c4ccccc4c3CCN2C(=O)c2cc(-c3cccn3C)n[nH]2)n1` (stereo unspecified), for which the cell killing (% activity) is -11.4% (inactive).

Consider `CCOC(=O)c1sc2nc(C)nc(Nc3ccc(OC)c(OC)c3)c2c1C`, for which the cell killing (% activity) is -11.6% (inactive).

On to `Nc1ccccc1SC(C[N+](=O)[O-])c1ccccc1` (stereo unspecified), for which the cell killing (% activity) was 6.4% (inactive).

Turning to `CCOC(=O)c1c(C)[nH]c(=S)c(C#N)c1-c1ccccc1`, the cell killing (% activity) was 18.1% (inactive).

Turning to `COc1ccc(-c2cn3cccnc3n2)cc1`, the cell killing (% activity) is 13.9% (inactive).

`COc1ccc2cc(-c3[nH]ncc3CNCCn3nc(C)cc3C)ccc2c1`: the cell killing (% activity) was 0.6% (inactive).

On to `Cc1ccc(C(=O)N/C(=C\c2ccco2)C(=O)NC2CCS(=O)(=O)C2)cc1` (stereo unspecified), for which the cell killing (% activity) is 9.8% (inactive).

Take `COc1ccc(-c2cn3ccc(C)cc3n2)cc1`: the cell killing (% activity) is 89% [at 5 µM] (active).

Regarding `CN(Cc1ccccc1)Cc1ccccc1F`, the cell killing (% activity) was 10.6% (inactive).

Turning to `NCCCC[C@@H]1NC(=O)[C@H](CCC(=O)O)NC(=O)c2cc([N+](=O)[O-])cc(I)c2NCC[C@@H](C(N)=O)NC1=O`, the cell killing (% activity) is -6.5% (inactive).

For the compound `Cc1nc2cc3c(cc2s1)OCO3`, the cell killing (% activity) was 9% (inactive).

Consider `O=C(CCN1C(=O)C2C3C=CC(C3)C2C1=O)Oc1ccc2ccccc2c1` (stereo unspecified), for which the cell killing (% activity) was 9.1% (inactive).

Turning to `O=c1c(-c2ccccc2)cnc2n1CCS2`, the cell killing (% activity) is -3.9% (inactive).

Take `CCOC(=O)c1nnn2c1nc(N1CCN(c3ccccc3)CC1)c1ccccc12`: the cell killing (% activity) is 3.6% (inactive).

As to `COc1ccc(/C(C)=N/N2CCOCC2)c(O)c1`, the cell killing (% activity) is -10.1% (inactive).

In the case of `CCC(C)Cn1c(O)cc2nn(-c3nc4ccccc4s3)c(=O)c-2c1C` (stereo unspecified), the cell killing (% activity) is 56% [at 5 µM] (active).

With `Cc1cc(C)nc(NC(=O)/C=C/c2ccc(Cl)cc2)n1`, the cell killing (% activity) was -2.4% (inactive).

In the case of `CNC(=O)NC(=O)C(OC(=O)c1cccc(S(=O)(=O)N2CCCCC2)c1)c1ccccc1` (stereo unspecified), the cell killing (% activity) was 8.9% (inactive).

As for `COc1cc(/C=N/Nc2nn3cnnc3c3ccccc23)cc(OC)c1OC`, the cell killing (% activity) is 58.2% (active).

For `COc1ccc(C(=O)Nc2ccccc2C(=O)N/N=C/c2ccccc2OC)cc1`, the cell killing (% activity) is 28.7% (inactive).

Regarding `Cc1ccc(NC(=O)CCC(=O)N/N=C/c2ccco2)c(C)c1`, the cell killing (% activity) is 5.1% (inactive).

Turning to `Cn1c(=NC(=O)CSCC(=O)N2CCCCC2)sc2ccccc21`, the cell killing (% activity) was 21.3% (inactive).

In the case of `CCCCCC(O)c1cccc(OCc2ccc3ccccc3n2)c1` (stereo unspecified), the cell killing (% activity) was 10.7% (inactive).

For `O=C(Oc1ccc(-c2nc(-c3ccccn3)no2)cc1)c1ccccc1`, the cell killing (% activity) was 54.2% [at 5 µM] (active).

As for `COc1ccc(Cn2c(O)c(/C=C3/C=CC=N3)c(=O)[nH]c2=O)cc1`, the cell killing (% activity) is 5.9% (inactive).

As for `O=C(NN1C(=O)C2C(C1=O)C1C=CC2C12CC2)c1ccccc1Cl` (stereo unspecified), the cell killing (% activity) was 15.1% (inactive).

With `Cc1ccc(-c2cn3cc(C)ccc3n2)cc1`, the cell killing (% activity) was 86.4% [at 5 µM] (active).

Consider `O=C(/C=C\c1cn(-c2ccccc2)nc1-c1cccs1)N1CCOCC1`, for which the cell killing (% activity) is 5.8% (inactive).

For `Cc1ccc(/C=N/NC(=O)CSc2ccccn2)o1`, the cell killing (% activity) is 28% (inactive).

For the compound `CCN(CC)C(=O)CS(=O)CC(=O)Nc1cc(OCCOC)c(Cl)cc1Cl` (stereo unspecified), the cell killing (% activity) was 3.5% (inactive).

For the compound `O=C(c1cn(-c2ccccc2)nc1-c1cc2ccccc2oc1=O)N1CCOCC1`, the cell killing (% activity) is 28.2% (inactive).

For the compound `CCOC(=O)CSc1nnc(-c2ccc([N+](=O)[O-])cc2)o1`, the cell killing (% activity) is 7.7% (inactive).

Consider `Cc1nonc1C(=O)N/N=C/c1ccc(O)cc1`, for which the cell killing (% activity) was -5.1% (inactive).

Take `COc1ccc(NC(=O)C2=NNC(=O)CC2)cc1S(=O)(=O)N1CCCCC1`: the cell killing (% activity) is 2.4% (inactive).

Regarding `Cc1c(C2=CCN(S(=O)(=O)c3ccc(Cl)cc3)CC2)c2ccccc2n1C`, the cell killing (% activity) is 31.7% (inactive).

For the compound `COc1ccccc1CNC(=O)c1ccc(SC)cc1OC`, the cell killing (% activity) was 16.9% (inactive).

As for `COCCn1c(C)cc(C2=NNC(=Nc3ccc(F)cc3)SC2)c1C`, the cell killing (% activity) is 12.3% (inactive).

In the case of `Clc1cccc(-c2nc(NCC3CCCO3)c3ccccc3n2)c1` (stereo unspecified), the cell killing (% activity) is -5.4% (inactive).

Consider `CCOC(=O)C1=C(c2ccc(OC)cc2)C(=O)c2ccccc2C1=O`, for which the cell killing (% activity) is 23.5% (inactive).

Consider `CC(C)c1ccc(NC(=S)NNc2ccc(Cl)c(C(=O)O)c2)cc1`, for which the cell killing (% activity) was -1.7% (inactive).

For the compound `O=c1oc(-c2ccccc2NS(=O)(=O)c2ccc(Cl)cc2)nc2ccccc12`, the cell killing (% activity) was -12.7% (inactive).

Take `O=C(O)c1ccc(N/N=C/c2cn(-c3ccccc3)nc2-c2cccs2)cc1`: the cell killing (% activity) is 79% [at 5 µM] (active).

As for `O=c1oc(/C=C/c2ccccc2)nc2ccccc12`, the cell killing (% activity) is 53% [at 5 µM] (active).

Regarding `Cc1ccc(-n2[nH]c(C)c(/C=N/NC(=O)c3cccc([N+](=O)[O-])c3)c2=O)cc1C`, the cell killing (% activity) was 60.3% (active).

`Cc1ccnc(NC(=O)Cn2ccc([N+](=O)[O-])n2)c1`: the cell killing (% activity) is -4.4% (inactive).

As to `CCOc1ccc(/C=N/Nc2nncc(-c3ccccc3)n2)cc1OC`, the cell killing (% activity) is -7.3% (inactive).

Turning to `NC(=O)COC(=O)/C=C/c1ccc2ccccc2n1`, the cell killing (% activity) is 14.6% (inactive).
